Data from PubChem BioAssay (NCI).
This is part of a sample that, as a whole, favours compounds with a hit. Of some 79,000 tested, about 15% had one in any assay. Activity calls are given as the source filed them. Rule as the data show it: active = growth inhibition above about 70%; inactive = the rest.

Assay: NCI Yeast Anticancer Drug Screen. Data for the wt2 strain (AID 169);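 also: 0% = growth of vehicle-treated yeast cultures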
Conditions: S. cerevisiae wt2 strain growth inhibition, active compounds read high
Description: Growth inhibition of yeast strains with defined genetic alterations is measured as a screen for potential anti-cancer activity. Selected strains with alterations in DNA damage repair or cell cycle control were exposed to compounds and growth inhibition was measured relative to vehicle treated controls. The strain used in this assay is wt2

Measured: growth inhibition

COc1ccc(N)c2c1C(=O)c1ccccc1C2=O
inactive: at 1.2 µM -11% | at 3.7 µM -11% | at 11.0 µM -6% | at 33.0 µM 42%
active: at 100.0 µM 93%

Cc1ccccc1NC(=O)Cc1csc(N/N=C2\NC(=O)/C(=C/c3cccc([N+](=O)[O-])c3)S2)n1
inactive: at 1.2 µM 2% | at 3.7 µM 3% | at 11.0 µM 5% | at 33.0 µM 17% | at 100.0 µM 46%

O=C(NCCCCCN1CCC2(CCCCC2)CC1)C(C1CCCCC1)C1CCCCC1
active: at 33.0 µM 99% | at 100.0 µM 99%
inactive: at 1.2 µM -1% | at 3.7 µM 3% | at 11.0 µM 45%

CCC(C)(c1ccc(O)c(C)c1)c1ccc(O)c(C)c1
inactive: at 1.2 µM -33% | at 3.7 µM -31% | at 11.0 µM 45%
active: at 33.0 µM 98% | at 100.0 µM 99%

O=C1C=CC(=O)N1c1ccc2c(c1)OCO2
inactive: at 1.2 µM 17%
active: at 3.7 µM 99% | at 11.0 µM 100% | at 33.0 µM 100% | at 100.0 µM 100%

CC(=O)C1(O)Cc2c(O)c3c(c(O)c2C(OC2CC(N)C(O)C(C)O2)C1)C(=O)c1ccccc1C3=O (stereo not given)
active: at 11.0 µM 93% | at 33.0 µM 98% | at 100.0 µM 99%
inactive: at 1.2 µM 2% | at 3.7 µM 27%

Cc1cccc(/C=N/NC(=S)N(C)CCc2ccccn2)n1
active: at 1.2 µM 89% | at 3.7 µM 93% | at 11.0 µM 97% | at 33.0 µM 98% | at 100.0 µM 99%

O=C1C=CC(=Nc2ccccc2)c2ccccc21
inactive: at 1.2 µM 8% | at 3.7 µM 17% | at 11.0 µM 35% | at 33.0 µM 54% | at 100.0 µM 69%
